Source: PubChem (National Center for Advancing Translational Sciences (NCATS))
The list is not random: actives were taken first. Their share in the collection is about 7.5%.
FLuc counter = qHTS profiling assay for firefly luciferase inhibitor/activator using purifed enzyme and Km concentrations of substrates (counterscreen for miR-21 project). Luciferin 4-monooxygenase (Photinus pyralis), P08659. purified FLuc, Km substrates, luminescence inhibition. Potency, µM (doses to about 57.5 µM), inactives show at the top dose activity change, negative = inhibition, hits mostly inhibitors. hit rate 6.9% among 360,000. AID 588342, 2011;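 note: plate controls were vehicle for no effect and reference inhibitor for full effect; nearly all actives have a fitted effect of over 55% in size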
Target sequence (P08659 whole entry, looked up): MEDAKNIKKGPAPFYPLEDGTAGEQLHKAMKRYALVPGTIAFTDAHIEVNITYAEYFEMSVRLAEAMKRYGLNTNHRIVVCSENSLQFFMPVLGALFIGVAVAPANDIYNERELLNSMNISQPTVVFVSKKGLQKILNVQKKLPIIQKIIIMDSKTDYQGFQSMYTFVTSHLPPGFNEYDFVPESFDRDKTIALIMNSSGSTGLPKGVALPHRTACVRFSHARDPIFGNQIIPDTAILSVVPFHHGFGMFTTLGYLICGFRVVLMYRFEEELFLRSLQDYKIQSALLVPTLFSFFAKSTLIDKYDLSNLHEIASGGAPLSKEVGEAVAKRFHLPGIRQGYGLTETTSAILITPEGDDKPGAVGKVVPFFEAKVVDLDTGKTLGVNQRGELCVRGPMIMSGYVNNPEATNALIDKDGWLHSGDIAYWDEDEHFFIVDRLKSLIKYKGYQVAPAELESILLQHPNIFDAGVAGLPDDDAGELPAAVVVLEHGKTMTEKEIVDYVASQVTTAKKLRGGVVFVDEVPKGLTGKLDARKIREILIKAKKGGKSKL
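Biochemical qHTS of compounds, final roughly 60 µM downward over six points, against 10 nM purified firefly luciferase using Km concentrations of substrates (10 uM D-luciferin, 10 uM ATP) in Tris acetate pH 7.5 buffer; luminescence output.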
ELG1 genotoxic = qHTS screen for small molecules that induce genotoxicity in human embryonic kidney (HEK293T) cells expressing luciferase-tagged ELG1; hit rate 1.3% among 330,000; Potency, µM (doses to about 46 µM), without a hit: at the top dose activity change, positive = activation, usual class: activators; HEK293T ELG1-luciferase reporter, luminescence, 16 h; AID 504466, 2011; note: % of control where 0% means no effect; nearly all actives have a fitted effect of over 60% in size
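Screening used a luciferase reporter fused to human ELG1 in HEK293T cells. Luminescence was read on a CCD plate imager after 16 hr exposure and 30 min ONE-Glo incubation.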
SMN2 splice enh = qHTS Assay for Enhancers of SMN2 Splice Variant Expression. HEK293 SMN2-luciferase splicing reporter, luminescence, 30-36 h. Potency, µM (titrated, usually from 46.1 µM), inactives show at the highest dose activity change, positive = activation, hits mostly activators. hit rate 2.8% among 210,000; note: % of control where 0% means no effect; nearly all actives have a fitted effect of over 55% in size
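qHTS luciferase splicing reporter: luminescence rises when SMN2 exon 7 is included in transfected HEK293 cells. Compound exposure lasted 30-36 h at 37C, with 4.5 mM final sodium butyrate as control, followed by a ONE-Glo read.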
NPC1 prom act = qHTS Assay for NPC1 Promoter Activators. Huh7 NPC1 promoter luciferase reporter, 24 h. Potency, µM (highest dose often 9.22 µM), inactives show at the top dose activation, most hits filed as activators. hit rate 2.4% among 320,000; note: % of control where 0% means no effect; nearly all actives have a fitted effect of over 60% in size
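NPC1 promoter–luciferase Huh7 cells; 24 h compound; luminescence.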
Rab9 promoter act = qHTS Assay for Rab9 Promoter Activators. Huh7 Rab9 promoter-luciferase reporter, luminescence, 24 h. Potency, µM (doses to about 9.22 µM), without a hit: at the highest dose activation, negative = inhibition, hits mostly activators. hit rate 2.8% among 320,000; note: % of control where 0% means no effect; nearly all actives have a fitted effect of over 60% in size
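Using Huh7 cells stably transfected with Rab9 promoter–luciferase, compounds were incubated 24 h at 37 °C, 5% CO2; luciferase luminescence was read 10 min after reagent addition.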
* hit, by the source's call; u = inconclusive; x = not tested or not shown; [ ] = another dose, or the depositor's remark. Calls come from the whole dose curve; as a rule, active = well fitted curve in the direction sought with a large enough effect; inconclusive = small, poorly fitted or top-dose-only effect, or another doubt; inactive = no such curve, though single readings can be large; an effect the other way counts as inactive or inconclusive. Potency is the fitted concentration of half-maximal effect.

SMILES | FLuc counter | ELG1 genotoxic | SMN2 splice enh | NPC1 prom act | Rab9 promoter act
Cc1nc(-c2cc(-c3ccc(Cl)cc3)no2)cs1 | 1.2µM* | u | x | 1.1µM* | 0.56µM*
COC(=O)/C(=C/c1ccc2c(c1)c1ccccc1n2C)NC(=O)c1ccccc1 | u | -8% | -31% | -1% | -1%
CCN(CC)C(=O)C1=CC(c2ccc3c(c2)OCO3)=NS(=O)(=O)N1C | -11% | x | x | x | x
C=CCc1cc2c(oc(=O)c3ccccc32)c(C)c1O | -16% | 2% | x | -1% | 0%
COc1cc(C(N)=O)cc(Cl)c1OCc1ccccc1 | -3% | 4% | 1% | -2% | -3%
CN(C)c1ccc(N=Nc2ccccc2C(=O)OCC(=O)N(C)C2CCCCC2)cc1 | 1.1µM* | 0% | u | 26% | u
CCOC(=O)Cc1csc(NC(=O)Nc2ccc(C)cc2)n1 | 3µM* | 0% | x | 17% | 21%
Cc1cc(C)c(Cn2c3ccccc3c3cnn(CC(=O)NCCC4=CCCCC4)c(=O)c32)c(C)c1 | 0% | x | 4% | x | x
COc1ccc(-c2cc(C(=O)N3CCCCCC3)c3ccccc3n2)cc1 | 6.7µM* | -1% | x | 0% | 0%
CC1(C)CC(=O)C=C(Nc2ccc(Br)cc2F)C1 | 4% | -4% | x | -6% | 1%
Cc1ccc(-c2cc(C(=O)NCCCn3ccnc3)c3cc(Br)ccc3n2)o1 | 15µM* | 2% | -6% | -1% | -2%
O=C(Nc1ccc2oc(-c3ccccc3F)nc2c1)c1ccccc1Cl | 3.4µM* | x | 14µM* | x | x
O=C(N/N=C/c1cccc(F)c1)c1ccc(Cl)cc1 | 2.4µM* | u | 16µM* | 4µM* | 3.2µM*
CCOc1ccc(-c2noc(-c3cccnc3)n2)cc1OC | 13µM* | 12% | -5% | u | 25%
COc1cc(CCC(C)=O)ccc1OC(=O)c1c(F)cccc1Cl | 12µM* | u | x | u | 2.5µM*
CC(C)(C)c1ccc(OCC(=O)O)cc1 | u | 4% | u | 1% | 9%
CC(C)(C)C(=O)N1CCN(c2ccc(NC(=O)c3ccc4c(c3)OCCO4)cc2)CC1 | u | -28% | x | -3% | -9%
N#C/C(=C/c1ccncc1)c1nc2ccccc2s1 | u | 4% | 2% | -1% | -7%
CCOc1ccc(C(=O)Nc2cc(-c3nc4ccccc4s3)ccc2OC)cc1 | -17% | x | 15% | x | x
Nc1c(C(=O)N/N=C/c2ccccc2)cnn1-c1ccccc1 | 5.4µM* | u | x | 1.1µM* | 0.63µM*
O=C(CSc1nnc(SCc2ccc(Cl)cc2)s1)N/N=C/c1ccccc1C(=O)O | 11µM* | 0% | x | 4% | 2%
COc1cccc(C2=CC(c3ccccc3F)n3ncc(C(=O)Nc4ccc(C)cc4)c3N2)c1 (stereo not given) | -1% | x | x | x | x
COc1ccc(NC(=O)c2cc(C)no2)cc1 | u | 18% | x | 22% | 12%[1.84 µM]
O=C(N/N=C/c1cccc2ccccc12)c1ccc(CN2CCOCC2)cc1 | 17µM* | -8% | x | -4% | 1%
Cc1cc(/C=C2\SC(=S)N(C)C2=O)c(C)n1-c1ccc(O)cc1 | 0.54µM* | u | x | -15% | -26%
SMILES | FLuc counter | ELG1 genotoxic | SMN2 splice enh | NPC1 prom act | Rab9 promoter act
O=C(Nc1ccccc1Br)c1cc(=O)c2ccccc2o1 | 12µM* | 7.3µM* | x | 2.5µM* | 4µM*
NS(=O)(=O)c1ccc(Nc2nc(-c3ccc(O)cc3O)cs2)cc1 | u | u | 14% | -1% | -9%
CCOc1ccc(C(=O)Nc2ccccc2OC(F)F)cc1 | u | 9% | 22% | 13% | u
COc1ccc(OCc2nnc(SCC(=O)Nc3cccc(C(C)=O)c3)o2)cc1 | 19µM* | -2% | x | -3% | -1%
Cc1ccccc1Nc1c(F)c(F)c(F)c(F)c1C(=O)O | u | 1% | -8% | -7% | -2%
COc1ccc(C(=O)O)cc1NC(=S)NC(=O)c1ccc(-c2ccc(Cl)cc2)o1 | 13µM* | 11% | -14% | -1% | 1%
CCCCC(=O)Nc1ccccc1C(=O)OCC(=O)c1ccc2c(c1)OCCO2 | 1.2µM* | 4% | -9% | 29% | u
CCCn1nnc(NC(=O)c2ccc(-c3cccc(Cl)c3)o2)n1 | 17µM* | 11% | 7% | 29% | u
C[C@@H](NC(=O)/C(C#N)=C/c1ccc(O)c(O)c1)c1ccccc1 | 2% | -17% | u | -13%[46.1 µM] | -36%[46.1 µM]
COc1cc(NC(=O)c2ccc(Cl)cc2)c(OC)cc1Cl | u | 5% | 7% | 21% | 0%
c1ccc(-c2cc(N3CCOCC3)nc(-c3ccccc3)n2)cc1 | 7% | 1% | -28% | 0% | -10%
O=C(N/N=C/c1cccc(O)c1)c1cc(-c2ccc3c(c2)OCO3)n[nH]1 | 5.4µM* | -2% | 8% | -2% | 1%
CC(C)OC(=O)c1ccc(NC(=O)CSc2nc3ncccc3[nH]2)cc1 | 17µM* | 1% | -19% | 1% | 13%
COc1ccc2nc(N3CCN(C(=O)C4COc5ccccc5O4)CC3)sc2c1 (stereo not given) | 6µM* | 9% | x | 2.8µM* | 2µM*
O=C(Nc1cccc(C(F)(F)F)c1)c1cncs1 | -3% | 0% | x | -5% | 0%
O=C(Nc1ccc(OC(F)(F)F)cc1)Nc1cccnc1 | 7.6µM* | 6% | x | u | u
COc1cc(NC(=O)N2CCC(CN3CCc4ccccc4C3)CC2)cc(OC)c1 | -8% | x | x | x | x
Cc1ccccc1-c1nnc(NC(=O)c2cc3ccccc3oc2=O)s1 | -1% | 5% | -41% | 2% | 1%
CC1CCN(C(=O)CSc2nnc(-c3cccs3)o2)CC1 | -14% | 20% | x | 13% | 21%
O=C(Cn1c(=O)n(-c2ccccc2)c(=O)c2ccc(C(=O)NCc3ccc4c(c3)OCO4)cc21)Nc1ccc(F)cc1 | -4% | x | 7% | x | x
Cc1ccc(-c2nnc(Nc3ccccc3)o2)cc1 | 0.15µM* | 0.15µM* | 0.4µM* | u | 0.13µM*
C=C(C)CSc1nc(-c2ccccc2)cc(-c2ccc(OC)cc2)c1C#N | 3% | x | 0% | x | x
O=C(Nc1ccc2[nH]ncc2c1)c1ccccc1 | 13µM* | u | x | 2.8µM* | 3.2µM*
O=C(NCCC(=O)N1CCCCCCC1)c1ccc(Br)cc1 | 2% | -1% | x | -2% | -2%
Cc1ccc(-c2onc3ccc(C=O)cc23)cc1 | u | 5.2µM* | u | u | u
SMILES | FLuc counter | ELG1 genotoxic | SMN2 splice enh | NPC1 prom act | Rab9 promoter act
Cc1cc(-c2ccccc2)c2ccc(NC(=O)C(C)(C)C)nc2n1 | -12% | -6% | x | 1% | -1%
CCN(CC)C(=O)N1c2ccccc2C=Cc2ccccc21 | 1% | -10% | 4µM* | -4% | 5%
C/C(=N\NC(=O)c1cc(-c2ccc(C)s2)[nH]n1)c1ccco1 | 21µM* | 14% | 11µM* | 23% | 28%
CC(=O)c1ccc(N=Nc2ccc(N)cc2)cc1 | 1.5µM* | u | x | 0.4µM* | 0.32µM*
N/C(=N\c1nc2ccccc2o1)NC(=O)c1ccccc1Br | 12µM* | 6% | x | u | u
Cc1cccc(Cn2c(O)c(N=NC(=S)Nc3ccccc3F)c3ccccc32)c1 | -2% | -11% | x | -12% | -4%
